Experimental data as given in PubChem BioAssay (EPA / NIEHS).
The source made the active and inactive calls. How the source made its calls: active means hit-call score of the fitted dose curve at least 0.9, where 1 is the maximum; inactive means score below 0.9.

Test: ATG_FoxO_CIS: Attagene CIS-FACTORIAL HepG2 Assay for human Forkhead box O (FoxO) (AID 2282943)
Conditions: HepG2 Attagene cis-reporter, FoxO element, mRNA; actives raise or lower the signal
Procedure: ATG_CIS is a cell-based, multiplexed-readout assay that uses HepG2, a human liver cell line, with measurements taken at 24 hours after chemical dosing in a 24-well plate.ATG_FoxO_CIS is one of 52 assay component(s) measured or calculated from the ATG_CIS assay. It is designed to make measurements of mRNA induction, a form of inducible reporter, as detected with fluorescence intensity signals by Reverse transcription polymerase chain reaction (RT-PCR) and Capillary electrophoresis technology.Data from the assay component ATG_FoxO_CIS was analyzed into 1 assay endpoint. This assay endpoint, ATG_FoxO_CIS, was analyzed with bidirectional fitting relative to DMSO as the negative control and baseline of activity. Using a type of inducible reporter, measures of mRNA for gain or loss-of-signal activity can be used to understand the reporter gene at the transcription factor-level as they relate to the gene FOXO1 and FOXO3. Furthermore, this assay endpoint can be referred to as a primary readout, because this assay has produced multiple assay endpoints where this one serves a reporter gene function. To generalize the intended target to other relatable targets, this assay endpoint is annotated to the dna binding intended target family, where the subfamily is forkhead box protein.
Human liver HepG2 cells are transiently transfected with multiple reporter transcription units (MRTUs) in 6-well plates using FuGene 6 reagent (Roche; 3 ml FuGene/1 mg DNA). The MRTU constructs are regulated by a cis-regulating element (promoter). […] A major difference between the CIS and TRANS system is that in CIS activities of endogenous TFs are measured, whereas the TRANS assay evaluates changes in activities of exogenous, chimeric NR-Gal4 proteins. […] At the end of 24 hour incubation, total RNA was isolated using TriZol reagent (Invitrogen). The isolated RNA is then reverse-transcribed using oligo(dT) primer and Mo-MLV reverse transcriptase (Invitrogen) with DNAse I (Ambion) treatment for 30 min. The one-tenth of the produced cDNA was amplified by PCR using Taq DNA polymerase (Invitrogen) and two reporter sequence-specific primers. The PCR products were fluorescently labeled by primer extension with 6-arboxyfluorescein (6-FAM) 5'-labeled reporter sequence-specific primer (2 min at 95 C, 20 s at 68 C and 10 min at 72 C) and these products were digested with 5U of HpaI (New England Biolabs) for 2h at 37 C. The fragments were purified using Qiaquick PCR columns (Qiagen), analyzed on an ABI 3130xL genetic analyzer (Applied Biosystems) with peak positions identified by using a set of X-rhodamine (ROX)-labeled MapMarker1000 molecular weight standards (BioVentures). The raw capillary electrophoresis data was processed using Attagraph software (Attagene).

SMILES	outcome	AC50
CCn1c2ccccc2c2cc(N)ccc21	inactive	
COc1cc(C=O)ccc1OC(=O)C(C)C	inactive	
CC(=O)O[C@H](CC(=O)[O-])C[N+](C)(C)C	inactive	
CC1(C)CCC(C)(C)c2cc(C(=O)Nc3ccc(C(=O)O)cc3)ccc21	inactive	
CC1=CCC2C(C1)C2(C)C (stereo not given)	inactive	
CC1=CCC(O)(C(C)C)CC1 (stereo not given)	inactive	
c1cc(C(c2ccc(OCC3CO3)cc2)c2ccc(OCC3CO3)cc2)ccc1OCC1CO1 (stereo not given)		167 µM (active)
CC(C)(COC(=O)c1ccccc1)COC(=O)c1ccccc1	inactive	
O=C(O)CCSCCC(=O)O	inactive	
CC(=O)C=CC1=C(C)CCCC1(C)C	inactive	
O=C(O)c1ccc(C(=O)O)cc1	inactive	
CCOC(=O)c1ccccc1OC	inactive	
CC1(CO)CN(c2ccccc2)NC1=O (stereo not given)	inactive	
CC(C)c1cccc(O)c1	inactive	
Clc1ccc(Cl)c(Cl)c1Cl	inactive	
Nc1ccc(F)c([N+](=O)[O-])c1	inactive	
OC1OC[C@@H](O)[C@H](O)[C@H]1O (stereo not given in full)	inactive	
Nc1cc(Cl)c(O)c(Cl)c1		135 µM (active)
CCCC(=O)c1cc(O)c(O)cc1O	inactive	
CC(C)C(C)(C)C(C)(C)C(C)(C)S	inactive	

SMILES	outcome	AC50
Cc1cc(C2(c3cc(C)c(O)cc3C)OS(=O)(=O)c3ccccc32)c(C)cc1O	inactive	
COC(=O)OC	inactive	
O=[N+]([O-])c1ccc(C=Cc2ccc([N+](=O)[O-])cc2S(=O)(=O)O)c(S(=O)(=O)O)c1	inactive	
CC(C)(C)c1cc(CCC(=O)NN)cc(C(C)(C)C)c1O	inactive	
O=[N+]([O-])c1cc(C(F)(F)F)ccc1Cl	inactive	
O=C(O)CN(CCN(CC(=O)O)CC(=O)O)CCN(CC(=O)O)CC(=O)O	inactive	
NC(=O)c1ccccc1Cl	inactive	
CCCC(=O)OCCC(C)CCC=C(C)C (stereo not given)	inactive	
CC(C#N)(CCC(=O)O)N=NC(C)(C#N)CCC(=O)O (stereo not given)	inactive	
O=C[C@H](O)[C@H](O)[C@H](O)CO	inactive	
NC(=O)Nc1ccc(Cl)cc1	inactive	
OCCCCCO	inactive	
C=C(C)C1CCC(C)CC1O (stereo not given)	inactive	
S=C(S)NCCNC(=S)S	inactive	
CN(CCOc1ccc(CC2SC(=O)NC2=O)cc1)c1ccccn1 (stereo not given)	inactive	
NCCOCCO	inactive	
CC(C)C1CCC(O)CC1 (stereo not given)	inactive	
CC(C)=CCCC(C)CC=O (stereo not given)	inactive	
OCc1cccnc1	inactive	
CCO[Si](CCCS)(OCC)OCC	inactive	
